Measured values reported in publication PMC11062922 (Nature Chemical Biology, 2023).
Like-named read-outs stand apart in the source and are kept apart here.

How the values were obtained:
Parameters in all cases: species or system human, MV4-11 + K-562 + COLO205 + SK-N-BE2 + OVCAR-8
Details in all cases: read-out: apparent Kd, n = 1
[1] = test system: ROCK1
[2] = test system: ROCK2
[3] = test system: TESK1
[4] = compound concentrations: 100 nM and 1000 nM (sheet 'Samples'), CATDS: 1
[5] = compound concentrations:100 nM and 1000 nM (sheet 'Samples')

For CC1=C(C(=O)Nc2ccc3[nH]nc(C)c3c2)C(c2ccc(C(F)(F)F)cc2)CC(=O)N1 (centres unmarked) [GSK466314A], the potency estimated from few doses ([1]; compound concentrations: 100 nM and 1000 nM (sheet 'Samples'), CATDS: 0.49623940575875802) was 94.4 nM and the potency estimated from few doses ([2]; compound concentrations: 100 nM and 1000 nM (sheet 'Samples'), CATDS: 0.50381802643412599) was 91.6 nM.
Molecule Nc1nonc1-c1nc2cnccc2n1C1CC1 [SB-736302] has a potency estimated from few doses ([1]; compound concentrations: 100 nM and 1000 nM (sheet 'Samples'), CATDS: 0.19196895649818499) of 1820 nM and a potency estimated from few doses ([2]; compound concentrations: 100 nM and 1000 nM (sheet 'Samples'), CATDS: 0.21159695131376299) of 1380 nM.
Molecule Cl.NC(=O)c1cccc(Nc2nccc(Nc3ccc(Oc4cccc(Cl)c4)c(Cl)c3)n2)c1 [GW659008A] has a potency estimated from few doses [3, 4] of 1780 nM.
With CC1=C(C(=O)Nc2cc3cn[nH]c3cc2F)C(c2ccc(C(F)(F)F)cc2)CC(=O)N1 (centres unmarked) [GSK429286A] the potency estimated from few doses ([1]; compound concentrations: 100 nM and 1000 nM (sheet 'Samples'), CATDS: 0.46177660943925602) was 57.8 nM and the potency estimated from few doses ([2]; compound concentrations: 100 nM and 1000 nM (sheet 'Samples'), CATDS: 0.48334108773041601) was 53 nM.
With Cc1nnc(-c2ccc(C)c(-c3ccc(C(=O)O)cc3)c2)o1 [GW608005X] the potency estimated from few doses [3, 5] was 900 nM.
CN(C)CCCn1c(-c2nonc2N)nc2cnccc21 [SB-751399-B] gave a potency estimated from few doses ([1]; compound concentrations: 100 nM and 1000 nM (sheet 'Samples'), CATDS: 0.43789550307339298) of 1470 nM and a potency estimated from few doses ([2]; compound concentrations: 100 nM and 1000 nM (sheet 'Samples'), CATDS: 0.58263169675533599) of 821 nM.
CC1=C(C(=O)Nc2ccc3[nH]ncc3c2)C(c2ccc(F)cc2)N=C(c2ccc(C(F)(F)F)nc2)N1 (centres unmarked) [GSK317354A] was tested, and the potency estimated from few doses ([1]; compound concentrations: 100 nM and 1000 nM (sheet 'Samples'), CATDS: 0.52745543701192599) was 630 nM and the potency estimated from few doses ([2]; compound concentrations: 100 nM and 1000 nM (sheet 'Samples'), CATDS: 0.475261399355146) was 777 nM.
Work on COC(=O)c1cccc(NC(=O)NC2CCN(c3ccnc(Nc4ccc(F)cc4)n3)C2)c1 (centres unmarked) [GSK1379725A] yielded a potency estimated from few doses [3, 4] of 1320 nM.
CCn1c(-c2nonc2N)nc2cnc(Oc3cccc(NC(=O)c4ccc(N(C)C)cc4)c3)cc21 [GSK248233A] gave a potency estimated from few doses [1, 5] of 230 nM and a potency estimated from few doses [2, 5] of 181 nM.
Molecule C[C@@H]1CC[C@H](C(=O)NC2CCCCC2)CN1c1cc(-c2ccc3c(N)n[nH]c3c2)nc(N)n1 [GSK2291363A] has a potency estimated from few doses [1, 5] of 2010 nM and a potency estimated from few doses [2, 5] of 1450 nM.
